Only a selection was taken, and hits are over-represented in it overall.
12-LOX inh: blocks human arachidonate 12S-lipoxygenase; Potency, µM (highest dose often 108 µM), without a hit: top-dose activity change, negative = inhibition, actives largely listed as inhibitors; purified 12hLO, xylenol orange hydroperoxide absorbance; AID 1671190; 1.1% of 580,000 active; P18054; note: potency is the fitted concentration of half-maximal effect
Target sequence (P18054 whole entry, looked up): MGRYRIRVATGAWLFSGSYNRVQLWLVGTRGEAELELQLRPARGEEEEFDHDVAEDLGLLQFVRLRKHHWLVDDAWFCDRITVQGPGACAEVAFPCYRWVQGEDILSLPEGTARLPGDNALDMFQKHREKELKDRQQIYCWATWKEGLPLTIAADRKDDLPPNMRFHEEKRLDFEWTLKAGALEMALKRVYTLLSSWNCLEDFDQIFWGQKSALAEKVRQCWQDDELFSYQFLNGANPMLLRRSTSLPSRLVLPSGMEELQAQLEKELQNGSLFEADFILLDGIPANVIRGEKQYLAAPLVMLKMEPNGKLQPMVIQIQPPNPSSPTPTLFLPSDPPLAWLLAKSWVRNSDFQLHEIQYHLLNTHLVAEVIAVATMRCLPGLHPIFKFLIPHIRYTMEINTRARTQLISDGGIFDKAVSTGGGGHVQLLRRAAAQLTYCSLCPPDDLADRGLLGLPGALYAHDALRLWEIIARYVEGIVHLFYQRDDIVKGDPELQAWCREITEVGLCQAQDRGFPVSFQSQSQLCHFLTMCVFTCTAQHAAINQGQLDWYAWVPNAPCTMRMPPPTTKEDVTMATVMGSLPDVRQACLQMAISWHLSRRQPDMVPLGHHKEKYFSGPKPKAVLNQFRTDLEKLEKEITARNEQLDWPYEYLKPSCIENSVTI
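Purified human 12hLO (150 nM final) in 25 mM Hepes, 0.01% Triton X-100, pH 7.0 was preincubated 15 min at room temperature with compound. Then 40 uM arachidonic acid was added, 30 min. Hydroperoxide was read by Fe-XO absorbance ratio 573/405 nm.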
IL-1B inflam inh: blocks inflammasome-driven IL-1 beta release; activity change, % at 57.5 µM; THP-1 LPS/ATP IL-1B secretion, AlphaLISA, 16 h; stronger effect = lower value; 4.7% of 360,000 active; in the data active = activity change below about -50%; inconclusive = mostly about -30% to -49%
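THP-1 cells pretreated 1 hr with compounds (up to 57.5 uM final), then stimulated with LPS (250 ng/mL final) plus ATP (1.25 mM final); secreted IL-1B measured by AlphaLISA after 16 hr, decreased signal indicating inhibition.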
DT40 TDP1 no CPT: qHTS for Inhibitors of human tyrosyl-DNA phosphodiesterase 1 (TDP1): qHTS in cells in absence of CPT. 15% of 420,000 active. Potency, µM (top dose mostly 46.2 µM), without a hit: at the highest dose activity change, negative = growth inhibition, usual class: inhibitors. DT40 Tdp1-/- hTDP1 cells, no CPT, ATP luminescence, 48 h; note: potency is the fitted concentration of half-maximal effect; nearly all actives have a fitted effect of over 55% in size
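A cellular qHTS used chicken DT40 cells lacking endogenous Tdp1 but carrying stably transfected human TDP1. Compounds were applied without camptothecin, and cell growth kinetics were judged by ATP-dependent luminescence after ≥48 hr.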
TDP1 cell CPT: growth inhibition of DT40 Tdp1-/-;hTDP1 cells with camptothecin (screen for TDP1 inhibitors); chicken DT40 Tdp1-/-;hTDP1 cells + 20 nM CPT, ATP luminescence, 48 h; Potency, µM (series often up to 46.2 µM), for the others: at the top dose activity change, negative = growth inhibition, hits mostly inhibitors; 12% of 420,000 active; AID 686979; note: potency is the fitted concentration of half-maximal effect; nearly all actives have a fitted effect of over 55% in size
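Cell growth measured by CellTiter-Glo luminescence after a minimum 48 h, 37 C compound exposure with 20 nM CPT in Tdp1-knockout DT40 cells stably expressing hTDP1, seeded 400/well; qHTS titration format.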
HT1080NT lethal: kills 2HG-producing HT-1080-NT fibrosarcoma cells. HT-1080-NT fibrosarcoma viability, CellTiter-Glo ATP luminescence, 48 h. Potency, µM (doses to about 46.1 µM), without a hit: top-dose activity, negative = less viability, usual class: cytotoxic. 1.6% of 360,000 active;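 note: NT is the 2HG producing partner of a matched IDH1 knockdown line; potency is the fitted concentration of half-maximal effect; 0% = DMSO-treated cells and -100% = media-only wells without cells; nearly all actives have a fitted effect of over 55% in size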
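750 cells/well, RPMI + 5% FBS; 2 h settle, compound pin-transfer, 48 h at 37 degrees C. CellTiter-Glo 10 min RT, luminescence. Normalized to DMSO and media-only wells.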
HT1080 IDH1KD tx: kills HT-1080 cells with IDH1 knockdown. 2% of 360,000 active. HT-1080 IDH1 knockdown viability, ATP luminescence, 48 h. AID 686971. Potency, µM (highest dose often 46.1 µM), without a hit: at the top dose activity, negative = toxicity, most hits filed as cytotoxic;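 note: potency is the fitted concentration of half-maximal effect; 0% = DMSO wells and -100% = cell-free medium wells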
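Viability of IDH1-knockdown HT-1080 fibrosarcoma cells was assessed by CellTiter-Glo after 48 h at 37 °C with titrated compound; concentration-effect curves were classified by fit quality and response size.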
* hit, by the source's call; ? = inconclusive; nt = no result shown; ! = not confirmed by another sample; [ ] = dose if it differs, or a comment. Unless noted, calls come from the whole dose curve; as a rule, active = well fitted curve in the direction sought with a large enough effect; inconclusive = small, poorly fitted or top-dose-only effect, or another doubt; inactive = no such curve, though single readings can be large; an effect the other way counts as inactive or inconclusive. Unless noted, % is set by controls: 0 for no effect and ±100 for the full control effect.

SMILES	12-LOX inh	IL-1B inflam inh	DT40 TDP1 no CPT	TDP1 cell CPT	HT1080NT lethal	HT1080 IDH1KD tx
O=C(Cn1ncc2c3ccccc3n(Cc3ccccc3F)c2c1=O)NCCN1CCOCC1	5.1%	0.6	?	?	6.7%	8.4%
O=C(c1ccco1)N1CCN(C(=O)C2CN(S(=O)(=O)C3CC3)CC23CCCCC3)CC1 (stereo not drawn)	-4.4%	nt	nt	nt	nt	nt
CC(C)C[C@@H]1N[C@H](C(=O)NCC2CC2)Cc2c[nH]c3cccc1c23	58.0%[176 µM]	nt	nt	nt	nt	nt
Cc1noc2ncnc(Sc3c(Cl)cccc3Cl)c12	26.6%	-114.8*	16.4µM*	18.4µM*	?	?
Cc1cccc(C)c1NC(=O)C1C(c2ccc3c(c2)OCO3)=Nc2ccccc2N1C(=O)c1ccccc1 (stereo not drawn)	0.6%	-23.0	1.46µM*	5.17µM*	-2.5%	-1.4%
Cc1ccc(-n2c(CNc3ccc(C)c(Cl)c3)n[nH]c2=S)cc1	44.7µM*	10.8	?	?	-1.3%	0.4%
CN(C)Cc1ccc2c(c1)c(OC(C)(C)C(=O)NCCN1CCOCC1)nn2Cc1ccccc1	42.8%	nt	nt	nt	nt	nt
Clc1ccccc1CN(Cc1ccccc1)c1ncnc2nc[nH]c12	9.5%	-84.3*	0.0%	-9.1%	-29.2%	?
O=C(C[C@H]1C/C=C\CC[C@H](Cc2ccc(F)cc2)C(=O)O[C@@H](c2ccccc2)CNC1=O)N[C@@H](CO)Cc1ccccc1	14.2%	62.8	?	?	?	?
CC(=O)c1c(C)[nH]c(C(=O)Nc2nccs2)c1C	-5.5%	19.6	13µM*	11.6µM*	-23.1%	?
COc1ccc(Cl)cc1NC(=O)c1c(NCc2cccnc2)sc2c1CCC(C)C2 (stereo not drawn)	?	nt	4.61µM*	3.66µM*	nt	nt
CCCc1ccc(C(C)NC(=O)C2CC2C)cc1 (stereo not drawn)	19.5%	nt	nt	nt	nt	nt
Cc1ccccc1C1CC(c2ccc(Br)cc2)Nc2nc(N)nn21 (stereo not drawn)	-13.4%	?	-27.8%	-21.9%	-7.8%	-23.8%
CCn1ncc(C2=NOC(C(=O)Nc3c(C)n(C)n(-c4ccccc4)c3=O)C2)c1C (stereo not drawn)	-2.1%	32.8	-3.4%	-3.2%	-1.4%	-0.4%
CCOC(=O)/C=C1\CC(C(=O)OCC)Oc2c(OC)cccc21 (stereo not drawn)	?	14.4	23.1µM*!	?	4.6%	1.1%
CCC(C)NC(=O)CCN(CC)C(=O)c1cc(C)oc1C (stereo not drawn)	21.4%	nt	nt	nt	nt	nt
O=C(Nc1ccc(Cl)c(S(=O)(=O)N2CCOCC2)c1)c1cc2ccccc2oc1=O	6.8%	7.2	?	?	4.3%	9.2%
O=C(NCc1nc2ccccc2[nH]1)C1=C[C@@H](C2CCCCC2)C[C@@H](OCCCCO)O1	-4.9%	-4.9	14.6µM*	20.6µM*	0.0%	8.0%
COc1ccc(N2CCN(C(=O)CNC(=O)c3nn(-c4ccc(OC)cc4)c(=O)c4ccccc34)CC2)cc1	-7.5%	?	18.4µM*	?	-5.9%	-4.6%
Cn1c(=O)c2c(nc(CN3CCc4ccccc4C3)n2Cc2ccccc2)n(C)c1=O	?	-17.4	14.6µM*	23.1µM*	-17.5%	-23.7%
CC(=O)c1ccc(NC(=O)N[C@H]2CCN3C(=O)[C@@H](Cc4ccccc4)NC(=O)[C@H]23)cc1	-17.9%[176 µM]	nt	nt	nt	nt	nt
CCNC(=S)N/N=C/c1ccc(OCC(=O)Nc2ccc(OC)cc2)c(OC)c1	18.2%	-1.8	?	?	-16.3%	0.4%
COc1ccc2c(c1)c1c(c(=O)n(-c3cccc(C)c3)c(=O)n1Cc1cccc(Cl)c1)n2C	-17.6%	nt	5.8µM*	7.31µM*	nt	nt
CN(C)c1cccc(NC(=O)C2Cc3c(-c4ccc(Cl)cc4)ccnc3O2)c1 (stereo not drawn)	-4.3%	-28.2	?	?	?	?
CCCn1c(C2CC(=O)N(c3ccc(C)cc3)C2)nc2ccccc21 (stereo not drawn)	0.0%	1.8	0.1%	-20.3%	6.2%	6.1%
SMILES	12-LOX inh	IL-1B inflam inh	DT40 TDP1 no CPT	TDP1 cell CPT	HT1080NT lethal	HT1080 IDH1KD tx
Cc1ccc(-c2nnc(-c3ccc(NC(=O)c4ccco4)cc3)o2)cc1	9.1%	-0.4	20.6µM*	23.1µM*	-4.3%	-0.6%
CNC(=O)NCc1ccc(OC)cc1	0.8%	nt	nt	nt	nt	nt
CCc1c(C)nc(SCc2nc(-c3ccc(OC)cc3OC)oc2C)[nH]c1=O	1.1%	nt	nt	nt	nt	nt
CCn1nnnc1NCc1ccc(OCc2ccc(F)cc2Cl)c(OC)c1	0.1%	-58.3*	?	?	-7.2%	-13.8%
N#CC(c1ccc([N+](=O)[O-])cc1)C(CC(=O)c1ccccc1)c1ccccc1 (stereo not drawn)	-3.1%	?	16.4µM*	?	-7.3%	-4.1%
O/N=C1\CCSc2ccccc21	20.7%	nt	nt	nt	nt	nt
O=C(O)CC(NC(=O)C(c1ccccc1)c1ccccc1)c1cccc([N+](=O)[O-])c1 (stereo not drawn)	0.0%	40.7	0.6%	6.5%	10.2%	-0.5%
c1cnc(N2CCN(c3nc4ccccc4n4cnnc34)CC2)nc1	10.4%	-11.3	-22.4%	-11.8%	2.3%	4.6%
O=C(Nc1ccc(F)c(Cl)c1)c1cc(C2CCCCN2C(=O)c2ccc(Cl)cc2)on1 (stereo not drawn)	?	?	20.6µM*	20.6µM*	-12.0%	9.7%
Cc1cc(/C=C(\C#N)c2cccc(C(F)(F)F)c2)c(C)n1C	39.8µM*	nt	nt	nt	nt	nt
CSc1nc(N2CCCC2)c2c3c(sc2n1)COC(C)(C)C3	-9.1%	nt	nt	nt	nt	nt
COC(=O)[C@@]1(Cc2ccc(F)cc2)[C@H]2c3cc(C(=O)N4CCCC4)n(Cc4cc(C)n(C)n4)c3C[C@H]2CN1C(=O)c1ccccc1	-46.5%	-7.4	16.4µM*	20.6µM*	-15.6%	-19.3%
Cc1cc(=O)oc2ccc(OCc3ccccc3)cc12	7.4%	29.1	?	?	-15.4%	-7.2%
O=C(CSc1nnc(-c2ccco2)o1)N1c2ccccc2CCc2ccccc21	-17.3%	-62.5*	23.1µM*	?	-26.1%	-0.7%
O=C1NCCCCCCN(C(=O)CN2CCCCCC2)[C@H]2C[C@H](c3nc(-c4cccnc4)no3)C[C@@H]12	97.5%	nt	nt	nt	nt	nt
COc1ccc(OC)c(NC(=O)C2(C)CCN2Cc2ccc(SC)cc2)c1 (stereo not drawn)	2.5%	-6.0	-29.8%	6.9%	3.4%	-9.2%
COc1ccc(CN2CCC3(CC(C)=NO3)C2)cc1 (stereo not drawn)	49.2%[176 µM]	nt	nt	nt	nt	nt
O=C(N/N=C/c1cccc(NC(=O)c2ccc(Cl)cc2)c1)c1cccc(O)c1	-1.7%	11.8	13µM*	?	?	?
